From the antibiotic and cytotoxicity screens of Wong et al. (2023)
Hit rate of the full screen: of about 39,000 compounds, about 1,500 (3.8%) were called active. The sample holds actives, similar compounds and a random draw of the others, so the mix is not that of the screen.

What follows are compounds tested on HSkMC (human skeletal muscle cells) (assay: cytotoxicity call (relative viability < 0.9)). Conditions: 10 µM.
C[C@H]1CCCCO[C@H](CN(C)C(=O)Nc2ccc3c(c2)OCO3)[C@@H](C)CN([C@@H](C)CO)C(=O)c2cc(NC(=O)CCC(F)(F)F)ccc2O1 was tested, and the cytotoxicity call was “inactive”.
COc1ccc(S(=O)(=O)N(C)C[C@@H]2Oc3ccc(NC(=O)Nc4cccc5c4CCCC5)cc3CC(=O)N([C@@H](C)CO)C[C@@H]2C)cc1Cl was tested, and the cytotoxicity call was “inactive”.
In the case of COc1ccccc1CNC(=O)C[C@H]1CC[C@@H]2[C@H](COC[C@H](O)CN2C(=O)Nc2ccc(F)cc2)O1, the cytotoxicity call was “inactive”.
For NCC[C@@H]1CC[C@@H](NC(=O)C2CCCCC2)[C@@H](CO)O1, the cytotoxicity call was “inactive”.
C[C@@H]1CCCCO[C@@H](CN(C)S(=O)(=O)c2ccc(Cl)cc2)[C@H](C)CN([C@@H](C)CO)C(=O)c2cc(NS(=O)(=O)c3cccs3)ccc2O1 was tested, and the cytotoxicity call was “inactive”.
Cc1noc(C)c1NC(=O)N(C)C[C@H]1Oc2ccc(NC(=O)C3CC3)cc2CC(=O)N([C@@H](C)CO)C[C@H]1C was tested, and the cytotoxicity call was “inactive”.
With N=C(C[n+]1ccccc1)NO the cytotoxicity call was “inactive”.
C[C@H](CO)N1C[C@H](C)[C@H](CN(C)CC2CCCCC2)Oc2ccc(NC(=O)Cn3cnnn3)cc2C1=O was tested, and the cytotoxicity call was “inactive”.
For CC(=O)O[C@H]1CC(C)(C)C[C@H]2[C@]13CO[C@@]21CC[C@@H]2[C@@]4(C)CC[C@H](O[C@@H]5O[C@H](C(=O)O)[C@@H](O)[C@H](O[C@@H]6O[C@H](CO)[C@H](O)[C@H](O)[C@H]6O[C@@H]6O[C@@H](C)[C@H](O)[C@@H](O)[C@H]6O)[C@H]5O[C@@H]5O[C@H](CO)[C@@H](O)[C@H](O)[C@H]5O)C(C)(C)[C@@H]4CC[C@@]2(C)[C@]1(C)C[C@H]3O, the cytotoxicity call was “inactive”.
With N#CC(c1ccccc1)(c1ccccc1)c1ccccc1Cl the cytotoxicity call was “inactive”.
In the case of CC(C)(C)C(=O)N1CCNCC1, the cytotoxicity call was “inactive”.
With C[C@H]1CN([C@@H](C)CO)C(=O)c2cccc(NC(=O)Nc3ccc(C(F)(F)F)cc3)c2O[C@H]1CN(C)C(=O)NC1CCCCC1 the cytotoxicity call was “inactive”.
For C[C@@H]1CN([C@H](C)CO)C(=O)c2cccc(NC(=O)Nc3ccc(F)cc3)c2O[C@H]1CN(C)Cc1ccc(Cl)c(Cl)c1, the cytotoxicity call was “active”.
C[C@@H]1CN([C@@H](C)CO)C(=O)Cc2cc(NS(=O)(=O)c3ccccc3)ccc2O[C@H]1CN(C)Cc1ccc(-c2ccccc2)cc1 was tested, and the cytotoxicity call was “inactive”.
With Cc1cc(C(=O)Nc2cccc3c2O[C@H](CN(C)Cc2ccc(Oc4ccccc4)cc2)[C@@H](C)CN([C@@H](C)CO)C3=O)n(C)n1 the cytotoxicity call was “inactive”.
In the case of C[C@@H]1CCCCO[C@@H](CN(C)C(=O)Nc2ccc(F)cc2)[C@@H](C)CN([C@@H](C)CO)C(=O)c2cc(NC(=O)Nc3ccc(F)cc3)ccc2O1, the cytotoxicity call was “inactive”.
In the case of CC1CCC2(OC1)OC1CC3C4CCC5CC(O)CCC5(C)C4CC(=O)C3(C)C1C2C (centres undefined), the cytotoxicity call was “inactive”.
With CC(C)NC(=O)Nc1ccc2c(c1)C(=O)N([C@@H](C)CO)C[C@@H](C)[C@H](CN(C)Cc1ccc3c(c1)OCO3)O2 the cytotoxicity call was “inactive”.
With CCCCCN1CC=C[C@@]23O[C@@H]4C=CCOC(=O)[C@@H]4[C@H]2C(=O)N([C@@H](C)CO)[C@@H]3C1=O the cytotoxicity call was “inactive”.
For C[C@@H]1CN([C@@H](C)CO)C(=O)c2cccc(NC(=O)Nc3ccc(C(F)(F)F)cc3)c2O[C@H]1CN(C)S(=O)(=O)c1ccc(Cl)cc1, the cytotoxicity call was “inactive”.
For O=C(C[C@@H]1CC[C@H]2NC[C@H](O)COC[C@@H]2O1)NCCN1CCCC1, the cytotoxicity call was “inactive”.
In the case of C[C@@H]1CN([C@@H](C)CO)C(=O)c2cc(NC(=O)Nc3cccc4ccccc34)ccc2O[C@@H](C)CCCCO[C@H]1CN(C)Cc1ccc2c(c1)OCO2, the cytotoxicity call was “active”.
For C[C@@H]1CCCCO[C@@H](CN(C)C(=O)Nc2ccc(C(F)(F)F)cc2)[C@H](C)CN([C@H](C)CO)C(=O)c2cc(NS(=O)(=O)c3ccc(F)cc3)ccc2O1, the cytotoxicity call was “inactive”.
With C[C@H]1CN([C@@H](C)CO)C(=O)Cc2cc(NS(=O)(=O)c3cn(C)cn3)ccc2O[C@H]1CN(C)Cc1ccccc1 the cytotoxicity call was “inactive”.
COCCNCc1ccc(-c2cc3nccc(Oc4ccc(NC(=O)C5(C(=O)Nc6ccc(F)cc6)CC5)cc4F)c3s2)nc1 was tested, and the cytotoxicity call was “active”.
In the case of C[C@@H]1CN([C@@H](C)CO)C(=O)c2cccc(NS(=O)(=O)c3ccc(Cl)cc3)c2O[C@H]1CN(C)Cc1ccc(-c2ccccc2)cc1, the cytotoxicity call was “inactive”.
In the case of C[C@@H]1CCCCO[C@@H](CN(C)S(=O)(=O)c2ccccc2)[C@H](C)CN([C@@H](C)CO)C(=O)c2cc(NS(C)(=O)=O)ccc2O1, the cytotoxicity call was “inactive”.
In the case of CC(C)c1c(O)ccc2c1CCC1C(C)(C=O)CCCC21C (centres undefined), the cytotoxicity call was “inactive”.
With C#CC1(OC(C)=O)CCC2C3CCC4=CC(OC(C)=O)CCC4C3CCC21C (centres undefined) the cytotoxicity call was “inactive”.
With COc1ccc(C#Cc2ccc([C@H]3[C@@H](CO)N4CCCCN(S(=O)(=O)c5cn(C)cn5)C[C@H]34)cc2)cc1 the cytotoxicity call was “active”.
For Cc1ccc(NC(=O)c2ccc(CN3CCN(C)CC3)cc2)cc1Nc1nccc(-c2cccnc2)n1, the cytotoxicity call was “inactive”.
For C[C@@H]1CN([C@@H](C)CO)C(=O)c2cc(NC(=O)Cc3ccccc3)ccc2O[C@H]1CN(C)S(=O)(=O)c1cccs1, the cytotoxicity call was “inactive”.
For Cc1ccc(S(=O)(=O)Nc2cccc3c2O[C@H](CN(C)C(=O)Nc2cccc4ccccc24)[C@@H](C)CN([C@@H](C)CO)C3=O)cc1, the cytotoxicity call was “active”.
For CO[C@H]1/C=C\C=C(/C)C(=O)NC2=CC(=O)C(NCCN(C)C)=C(C[C@@H](C)C[C@H](OC)[C@H](O)[C@@H](C)/C=C(\C)[C@@H]1OC(N)=O)C2=O, the cytotoxicity call was “active”.
For C[C@H](CO)N1C[C@H](C)[C@H](CN(C)Cc2ccc(Cl)c(Cl)c2)Oc2c(NC(=O)Nc3ccc(F)cc3)cccc2C1=O, the cytotoxicity call was “inactive”.
With O=C(C[C@H]1C[C@H]2c3cc(NS(=O)(=O)c4ccc(F)cc4)ccc3O[C@H]2[C@@H](CO)O1)NCc1ccccc1F the cytotoxicity call was “inactive”.
With C/C=C1\NC(=O)[C@H]2CSSCC/C=C/[C@H](CC(=O)N[C@H](C(C)C)C(=O)N2)OC(=O)[C@H](C(C)C)NC1=O the cytotoxicity call was “active”.
For COCCOC(=O)N1C(=O)[C@@]2(c3cc(C#CC4=CCCCC4)ccc31)[C@H](c1ccc(OCCO)cc1)N1[C@H](c3ccccc3)[C@H](c3ccccc3)OC(=O)[C@H]1[C@@H]2C(=O)N1CCc2cc(OC)c(OC)cc2C1, the cytotoxicity call was “inactive”.
For COc1cccc(C#Cc2cnc3c(c2)C(=O)N([C@H](C)CO)C[C@@H](C)[C@H](CN(C)C(=O)C2CCOCC2)O3)c1, the cytotoxicity call was “inactive”.
With Cc1ccc(S(=O)(=O)Nc2ccc3c(c2)C(=O)N([C@H](C)CO)C[C@H](C)[C@@H](CN(C)Cc2ccc(Cl)c(Cl)c2)OCCCC[C@H](C)O3)cc1 the cytotoxicity call was “inactive”.
With COC[C@@H](C)NC(=O)C1CN(C(C)=O)C1 the cytotoxicity call was “inactive”.
With COc1ccc(CN(C)C[C@@H]2Oc3ccc(NC(=O)Nc4cccc5ccccc45)cc3CC(=O)N([C@H](C)CO)C[C@H]2C)cc1 the cytotoxicity call was “inactive”.
For CCCCCCCCNC[C@@H](O)[C@H](O)[C@@H](O)[C@@H](O)CO, the cytotoxicity call was “inactive”.
For Cc1noc(C)c1NC(=O)Nc1ccc2c(c1)C(=O)N([C@@H](C)CO)C[C@H](C)[C@H](CN(C)C(=O)NC(C)C)O2, the cytotoxicity call was “inactive”.
With COc1ccc2c(c1)/C(=N\O)C(=O)N2 the cytotoxicity call was “inactive”.
With COCCNC(=O)C[C@H]1CC[C@H]2[C@@H](COC[C@@H](O)CN2C(=O)Nc2ccc3c(c2)OCO3)O1 the cytotoxicity call was “inactive”.
For Cc1onc(NS(=O)(=O)c2ccccc2-c2ccc(-c3ncco3)cc2CN(C)C(=O)CC(C)(C)C)c1C, the cytotoxicity call was “inactive”.
With CC1CCC2(C(=O)O)CCC3(C)C(=CCC4C5(C)CCC(O)C(C)(C)C5CCC43C)C2C1C (centres undefined) the cytotoxicity call was “active”.
With CCCCc1c(C)nc2ccc(Br)cc2c1SC(N)N the cytotoxicity call was “inactive”.
With C[C@H](NC(=O)C[C@H]1C[C@H]2c3cc(NC(=O)Nc4ccc(C(F)(F)F)cc4)ccc3O[C@H]2[C@H](CO)O1)c1ccccc1 the cytotoxicity call was “inactive”.
In the case of CO[C@@H]1CN(C)C(=O)c2cc(NS(=O)(=O)CC(F)(F)F)ccc2OC[C@@H](C)N(Cc2cccnc2)C[C@@H]1C, the cytotoxicity call was “inactive”.
COC(=O)[C@@]12CCC(C)(C)C[C@@H]1[C@@H]1C(=O)C=C3[C@]4(C)C=C(C#N)C(=O)C(C)(C)[C@H]4CC[C@]3(C)[C@@]1(C)CC2 was tested, and the cytotoxicity call was “active”.
With O=C(C[C@@H]1CC[C@H]2[C@@H](COC[C@@H](O)CN2S(=O)(=O)c2cccc(Cl)c2)O1)NCCCN1CCOCC1 the cytotoxicity call was “inactive”.
C[C@H]1NC(=O)[C@H](Cc2ccccc2)NC(=O)[C@@]23C(=O)N[C@@H](Cc4ccccc4)[C@@H]2[C@H](C)[C@@]2(C)O[C@H]2[C@H]3/C=C/C/C=C\CNC1=O was tested, and the cytotoxicity call was “inactive”.
In the case of COc1ccc(CN(C)C[C@H]2OCCCC[C@H](C)Oc3ccc(NS(=O)(=O)c4ccc(OC)cc4)cc3C(=O)N([C@H](C)CO)C[C@H]2C)cc1, the cytotoxicity call was “inactive”.
COc1ccccc1C#Cc1ccc2c(c1)O[C@@H](CN(C)Cc1cncnc1)[C@H](C)CN([C@@H](C)CO)S2(=O)=O was tested, and the cytotoxicity call was “active”.
With COC(=O)c1ccc(Cn2cc(C(=O)NO)nn2)o1 the cytotoxicity call was “inactive”.
In the case of COc1ccc(O)cn1, the cytotoxicity call was “inactive”.
In the case of COCC#Cc1ccc2c(c1)O[C@H](CN(C)S(=O)(=O)c1cccc(F)c1)[C@@H](C)CN([C@@H](C)CO)S2(=O)=O, the cytotoxicity call was “inactive”.
With C[C@@H]1CN([C@H](C)CO)C(=O)c2cc(NC(=O)Nc3cccc4ccccc34)ccc2O[C@H]1CN(C)C(=O)NC1CCCCC1 the cytotoxicity call was “active”.
COc1ccc(S(=O)(=O)N(C)C[C@H]2Oc3ccc(NC(=O)Nc4cccc5ccccc45)cc3C(=O)N([C@H](C)CO)C[C@H]2C)cc1 was tested, and the cytotoxicity call was “inactive”.
In the case of COc1ccc(S(=O)(=O)Nc2ccc3c(c2)C(=O)N([C@H](C)CO)C[C@@H](C)[C@@H](CN(C)Cc2ccncc2)O3)cc1, the cytotoxicity call was “inactive”.
For C[C@@H]1CCCCO[C@@H](CN(C)C(=O)c2ccccc2)[C@@H](C)CN([C@@H](C)CO)C(=O)c2cc(NC(=O)Nc3ccccc3)ccc2O1, the cytotoxicity call was “inactive”.
For C[C@H](CO)N1C[C@H](C)[C@H](CN(C)Cc2ccc(-c3ccccc3)cc2)Oc2ccc(NS(=O)(=O)c3ccccc3)cc2CC1=O, the cytotoxicity call was “inactive”.
